From PubChem BioAssay (NCATS) come the findings set out here.

Assay [1] in a line: qHTS for Activators of Parkin Expression: LOPAC Validation Assay (NLuc Reporter) (AID 720572). In outline: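 Parkin promoter-driven FLuc/NLuc neuronal reporter cells; 24 h plating, 7-pt dose response, 24 h at 37 C/5% CO2; FLuc then NanoLuc reagent, 10 min each, luminescence; DMSO/positive control normalized.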
The target in assay [2] is T1, Hexokinase-4 (Homo sapiens) + Glucokinase regulatory protein (Homo sapiens) (UniProt P35557+Q14397). Briefly: qHTS assay for inhibitors of recombinant human GCK-GKRP interaction: Diaphorase-coupled assay (AID 743205). In outline:
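A kinetic fluorescence read (Ex 525/Em 590 nm, every minute for 30 minutes) tracked resorufin from a G6PDH-diaphorase coupled GCK reaction. It contained 10 nM GST-GCK, 10 nM FLAG-GKRP, 5 mM glucose, 0.4 mM ATP in Hepes pH 7.6. Normalized to with/without-enzyme DMSO controls.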
In general terms: qHTS replaces the single test concentration by a dilution series.

Assay [3] deals with T1, Hexokinase-4 (Homo sapiens) + Glucokinase regulatory protein (Homo sapiens). As to the kind of experiment: qHTS assay for inhibitors of recombinant human GCK-GKRP interaction: ADP-Glo assay (AID 743206). In outline:
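GST-GCK and FLAG-GKRP (15 nM each in the dispensed mix, with 2 uM S6P) react with 0.4 mM ATP and 5 mM glucose (final) in Hepes pH 7.6 for 60 min at room temperature. ADP is measured by ADP-Glo luminescence.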

The target is the same in assay [4]. As to the kind of experiment: qHTS assay for inhibitors of recombinant human GCK-GKRP interaction: HTRF assay (AID 743207). In outline: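 After 60 min equilibration at room temperature with anti-FLAG XL665 and anti-GST antibodies, FRET ratio (665/615 nm, excitation 320 nm) was read. Proteins: GST-GCK and FLAG-GKRP, each 5 nM, plus 2 uM S6P, pH 7.1 buffer; GCK-free wells define minimum signal.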

Assay [5] can be described thus: NS1 protein of Zika virus - qHTS assay to identify small molecule inhibitors in human HEK 293 cells (AID 1347053). Further: series mostly up to about 46 µM; nearly all actives have a fitted effect of over 55% in size. In outline:
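HEK 293 cells pretreated with compound for 1 h, then infected with ZIKV MR766 (MOI 0.5) for 24 h at 37 C. NS1 detected by TR-FRET with two anti-NS1 antibodies; normalized to uninfected (0%) and infected (100%) wells.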

Assay [6] addresses Tyrosine-protein phosphatase non-receptor type substrate 1 (Homo sapiens) + Leukocyte surface antigen CD47 (Homo sapiens) (UniProt P78324+Q08722). Briefly: CD47-SIRPalpha protein protein interaction - Alpha assay qHTS validation (AID 1347059).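 Further: bead proximity luminescence from CD47 binding SIRPalpha after compound preincubation with SIRPalpha.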 In outline:
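Binding is measured by AlphaScreen proximity: Ni-NTA acceptor beads capture His-CD47, streptavidin donor beads capture biotin-SIRPalpha. Each of three additions (SIRPalpha with compound, CD47, beads) incubates 30 min at room temperature protected from light.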

The target in assay [7] is Parathyroid hormone/parathyroid hormone-related peptide receptor (Homo sapiens) (UniProt Q03431). As to the kind of experiment: qHTS for PTHR1 Agonists: Optimization Screen against the NCGC LOPAC library (AID 1347079).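 Further: GloSensor cAMP luminescence in HEK-293 GP2 cells expressing human PTHR1 with IBMX.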 In outline: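 Agonist readout: GloSensor cAMP luminescence, read after 15 min at room temperature. HEK-293-derived GP2 line carries PTHR1; compounds tested as a titration for 1 hr at 37C in presence of IBMX. M-PTH (1-15) served as control.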

Assay [8] addresses N-terminal Xaa-Pro-Lys N-methyltransferase 1 (Homo sapiens) (UniProt Q9BV86). Briefly: qHTS Assay for Inhibitors of N-terminal methyltransferase 1 (NTMT1): LOPAC validation of the NTMT1 SAHH-coupled ThioGlo3 Assay (AID 1347143).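 Further: SAH from peptide methylation measured as thiol fluorescence via SAHH coupling and ThioGlo3; potency means the concentration at half of the fitted maximal effect; nearly all actives have a fitted effect of over 70% in size.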 In outline:
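Inhibition of NTMT1 methylation of peptide SPKRIA is followed by converting SAH with SAHH and labelling the released thiol with ThioGlo3. Plates are read at 340/450nm before and 30 min after reagent addition, both at room temperature.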

Assay [9] relates to Zika virus NS2B-NS3 protease (unlinked). As to the kind of experiment: Optimization of GU AMC qHTS for Zika virus inhibitors: Unlinked NS2B-NS3 protease assay (AID 1347151). Further: potency means the concentration at half of the fitted maximal effect; nearly all actives have a fitted effect of over 80% in size. In outline:
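Fluorescence gain (340/450 nm) over 15 min at room temperature, ~20% conversion, gave percent inhibition fitted to a 4-parameter Hill equation; enzyme was unlinked NS2B-NS3 (25 nM final), pH 8.0 Tris buffer.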

The nature of assay [10]: qHTS to identify inhibitors of the type 1 interferon - major histocompatibility complex class I in skeletal muscle: primary screen against the NCATS LOPAC collection (AID 1347405).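 Further: lytic HiBiT luminescence reporting HLA-B protein level.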 In outline: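 Luminescence from HiBiT fused to endogenous HLA-B in CRISPR-engineered human myoblasts served as the read-out. Cells received 4.0 ng/ml IFN-beta plus compound (seven concentrations, 1:4.3 steps, highest 46 uM final) for 24 hrs before lytic detection.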

A short description of assay [11]: qHTS for inhibitors of adenylyl cyclases using a fission yeast platform: a pilot screen against the NCATS LOPAC library (AID 1347410). In outline: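 GFP from fbp1-GFP reporter, read by Acumen laser cytometry, indicates AC inhibition in fission yeast expressing AC9, GNAS and PDE4D2. Cells grown 18 h in the dark at 30C with compounds, final up to 57 uM.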
The target of assay [12] is Single-stranded DNA cytosine deaminase (Homo sapiens) (UniProt Q9GZX7). Briefly: Validation qHTS assay for inhibitors of Activation Induced Cytidine Deaminase (AID): AID signal (AID 1347429). In outline:
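Fluorescence at 540 nm excitation and 590 nm emission reports ssDNA cytosine deamination by AID, with UDG in the same well. Compound-treated reactions ran 4 hr at room temperature with DJC20/DJC23 substrate, followed by 30 min NaOH treatment.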

Assay [13] is described as follows: Primary qHTS for inhibitors of La Crosse Virus (LACV) - induced cell death in SH-SY5Y cells (AID 1508616).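 Further: top concentration of the series differs between compounds; higher means more rescue of cells from virus-induced death.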 In outline:
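Protection against LACV-induced cell death is scored in SH-SY5Y cells exposed to compounds and virus (0.01 MOI) for 6 days. Data normalized to virus-infected DMSO wells and virus-free DMSO wells.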

Assay [14] addresses Calcium and integrin-binding protein 1 (Homo sapiens) (UniProt Q99828). As to the kind of experiment: Validation qHTS for Identification of Calcium Integrin Binding protein 1 (CIB1) Competitor (AID 1508618). In outline: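 Fluorescence polarization with 1 uM CIB1-GST and 100 nM FITC-alphaIIb peptide in HEPES pH 7.4, NaCl, 5 mM CaCl2, Tween20. Compounds at up to 114 uM final, preincubated with protein 15 min; read after 15 min more at RT.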

Assay [15] is described as follows: Primary qHTS for small molecule stabilizers of the endoplasmic reticulum resident proteome: Secreted ER Calcium Modulated Protein (SERCaMP) assay (AID 1508630). In outline: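 GLuc-SERCaMP-expressing SH-SY5Y cells, pretreated 16 h with compound, are challenged with thapsigargin to empty ER calcium stores; after 4 h, coelenterazine is added directly to the medium and luminescence is imaged.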

For assay [16], the target named is Rap guanine nucleotide exchange factor 3 (Homo sapiens) (UniProt O95398). As to the kind of experiment: Confirmatory qHTS for agonist of cAMP-regulated guanine nucleotide exchange factor 3 (EPAC1) (AID 1645881).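 Further: EPAC1 catalysed release of BODIPY-GDP from Rap1B seen as fluorescence loss; nearly all actives have a fitted effect of over 75% in size.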
Rap guanine nucleotide exchange factor 3 (Homo sapiens), sequence (O95398 whole entry, looked up): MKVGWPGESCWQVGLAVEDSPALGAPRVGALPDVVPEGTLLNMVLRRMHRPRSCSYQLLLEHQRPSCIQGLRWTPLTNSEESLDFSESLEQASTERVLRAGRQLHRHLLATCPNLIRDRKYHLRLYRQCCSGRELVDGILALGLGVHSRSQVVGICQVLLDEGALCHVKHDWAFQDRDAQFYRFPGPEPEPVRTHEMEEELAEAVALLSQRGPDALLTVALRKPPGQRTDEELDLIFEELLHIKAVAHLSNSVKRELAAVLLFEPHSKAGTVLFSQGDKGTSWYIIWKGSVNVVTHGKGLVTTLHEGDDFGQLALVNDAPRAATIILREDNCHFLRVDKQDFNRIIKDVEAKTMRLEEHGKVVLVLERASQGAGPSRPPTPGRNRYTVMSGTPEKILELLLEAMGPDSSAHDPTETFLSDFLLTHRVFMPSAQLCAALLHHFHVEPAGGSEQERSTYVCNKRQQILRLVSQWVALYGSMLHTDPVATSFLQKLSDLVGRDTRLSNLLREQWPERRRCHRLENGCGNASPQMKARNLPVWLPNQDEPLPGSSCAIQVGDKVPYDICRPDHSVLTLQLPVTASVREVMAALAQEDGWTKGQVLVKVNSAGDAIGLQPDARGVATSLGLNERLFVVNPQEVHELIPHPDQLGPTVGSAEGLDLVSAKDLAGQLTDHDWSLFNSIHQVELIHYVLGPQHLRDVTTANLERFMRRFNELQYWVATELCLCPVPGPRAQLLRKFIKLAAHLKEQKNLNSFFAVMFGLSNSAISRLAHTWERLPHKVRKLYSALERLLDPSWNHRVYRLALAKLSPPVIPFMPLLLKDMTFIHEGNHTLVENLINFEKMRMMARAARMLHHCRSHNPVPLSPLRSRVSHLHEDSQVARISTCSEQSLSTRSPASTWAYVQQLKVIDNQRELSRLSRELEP
For assay [17], the target named is Rap guanine nucleotide exchange factor 4 (Homo sapiens) (UniProt Q8WZA2). As to the kind of experiment: Confirmatory qHTS for agonist of cAMP-regulated guanine nucleotide exchange factor 4 (EPAC2) (AID 1645884).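 Further: nucleotide exchange releases bodipy-GDP from Rap1 and this lowers its fluorescence; nearly all actives have a fitted effect of over 65% in size.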
Rap guanine nucleotide exchange factor 4 (Homo sapiens), sequence (Q8WZA2 whole entry, looked up): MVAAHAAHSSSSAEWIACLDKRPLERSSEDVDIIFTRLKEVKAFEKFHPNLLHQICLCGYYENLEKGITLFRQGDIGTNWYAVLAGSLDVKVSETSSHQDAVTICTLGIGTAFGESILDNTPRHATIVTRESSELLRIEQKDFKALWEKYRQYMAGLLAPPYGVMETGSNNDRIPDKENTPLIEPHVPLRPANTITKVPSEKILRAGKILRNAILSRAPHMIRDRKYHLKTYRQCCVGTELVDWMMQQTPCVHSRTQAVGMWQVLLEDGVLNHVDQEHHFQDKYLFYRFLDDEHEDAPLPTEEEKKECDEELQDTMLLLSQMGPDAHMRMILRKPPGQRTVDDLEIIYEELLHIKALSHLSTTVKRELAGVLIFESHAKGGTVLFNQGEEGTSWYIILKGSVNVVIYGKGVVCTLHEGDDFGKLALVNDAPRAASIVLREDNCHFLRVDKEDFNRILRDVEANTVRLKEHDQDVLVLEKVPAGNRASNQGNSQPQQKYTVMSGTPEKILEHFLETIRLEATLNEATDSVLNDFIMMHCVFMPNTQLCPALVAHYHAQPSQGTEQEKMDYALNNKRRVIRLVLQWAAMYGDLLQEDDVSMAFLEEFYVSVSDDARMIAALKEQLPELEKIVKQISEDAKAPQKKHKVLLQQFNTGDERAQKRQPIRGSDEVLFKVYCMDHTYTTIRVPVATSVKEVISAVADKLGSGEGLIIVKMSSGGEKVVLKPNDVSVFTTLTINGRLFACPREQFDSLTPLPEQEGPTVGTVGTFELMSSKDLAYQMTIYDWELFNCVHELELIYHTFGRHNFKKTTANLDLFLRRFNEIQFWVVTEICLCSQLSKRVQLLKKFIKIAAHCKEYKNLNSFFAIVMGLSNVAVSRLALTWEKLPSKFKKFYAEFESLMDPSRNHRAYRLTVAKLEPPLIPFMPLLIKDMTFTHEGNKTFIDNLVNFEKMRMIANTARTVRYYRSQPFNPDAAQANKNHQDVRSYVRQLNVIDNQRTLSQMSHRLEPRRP
Assay [18] has the same target. Briefly: Confirmatory qHTS for antagonist of cAMP-regulated guanine nucleotide exchange factor 4 (EPAC2) (AID 1645885). Further: nearly all actives have a fitted effect of over 25% in size.
Assay [19] addresses Metallo-beta-lactamase type 2 (Klebsiella pneumoniae) (UniProt C7C422). As to the kind of experiment: qHTS to identify inhibitors of the New Delhi Metallo-beta-lactamase (NDM): assay validation screen against the NCATS LOPAC Collection (AID 1794843).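 Further: nitrocefin turnover by NDM-1 measured as 485 nm absorbance at plateau; series mostly up to about 38 µM.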 In outline:
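NDM-1 at 2 nM final in 50 mM HEPES pH 7.0, 1 uM ZnSO4, 0.01% Tween20, preincubated with LOPAC compounds pinned in DMSO; 50 uM nitrocefin (stock) added. Hydrolysis read as absorbance at 485 nm in the plateau phase.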

Assay [20] addresses Glutathione peroxidase 1 (Homo sapiens) (UniProt P07203). Briefly: Primary qHTS Assay for Inhibitors of Recombinant Selenoprotein Glutathione Peroxidase 1 (GPX1) (AID 1845191). Further: nearly all actives have a fitted effect of over 65% in size. In outline:
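10 nM GPX1 + cpd, 30 min RT; start w/ 1 mM GSH, 0.5 mM cumene hydroperoxide, 0.5 mM NADPH, 100 nM GR, 0.01% BSA; buffer 50 mM Tris-HCl pH 7.5, 2 mM EDTA, 150 mM NaCl; Fl 340/450, 0 & 15 min.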

Assay [21] addresses Phospholipid hydroperoxide glutathione peroxidase GPX4 (Homo sapiens) (UniProt P36969). As to the kind of experiment: Primary qHTS Assay for Inhibitors of Recombinant Selenoprotein Glutathione Peroxidase 4 (GPX4) (AID 1845192). Further: series mostly up to about 50 µM; nearly all actives have a fitted effect of over 65% in size. The following applies: outcome: dose series up to 50 µM unless noted. In outline:
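NADPH consumption, followed by fluorescence at 340/450 nm between 0 and 15 min, reports GPX4 activity via coupled glutathione reductase (100 nM). Enzyme 200 nM was pre-exposed to compound 30 min; 0.5 mM cumene hydroperoxide and 1 mM GSH served as substrates.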

Each structure is given as a SMILES string. Inconclusive results are not listed. The source made the active and inactive calls. The call rests on the fitted dose curve; in most records, active means well fitted curve in the direction sought with a large enough effect; inconclusive means small, poorly fitted or top-dose-only effect, or another doubt; inactive means no such curve, though single readings can be large; an effect the other way counts as inactive or inconclusive.

T1 sequence (P35557 whole entry, looked up): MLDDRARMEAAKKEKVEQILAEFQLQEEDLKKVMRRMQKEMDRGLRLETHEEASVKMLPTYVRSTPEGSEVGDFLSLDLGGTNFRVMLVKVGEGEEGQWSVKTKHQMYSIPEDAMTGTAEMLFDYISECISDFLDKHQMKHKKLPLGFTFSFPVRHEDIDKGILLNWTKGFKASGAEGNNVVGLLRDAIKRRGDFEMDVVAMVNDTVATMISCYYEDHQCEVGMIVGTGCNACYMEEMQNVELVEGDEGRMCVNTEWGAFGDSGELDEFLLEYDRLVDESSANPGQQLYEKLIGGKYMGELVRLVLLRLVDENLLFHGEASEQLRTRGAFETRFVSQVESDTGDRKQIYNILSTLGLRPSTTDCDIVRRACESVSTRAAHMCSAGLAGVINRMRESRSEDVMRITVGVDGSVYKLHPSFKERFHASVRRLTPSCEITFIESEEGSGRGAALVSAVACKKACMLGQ
T1 sequence (Q14397 whole entry, looked up): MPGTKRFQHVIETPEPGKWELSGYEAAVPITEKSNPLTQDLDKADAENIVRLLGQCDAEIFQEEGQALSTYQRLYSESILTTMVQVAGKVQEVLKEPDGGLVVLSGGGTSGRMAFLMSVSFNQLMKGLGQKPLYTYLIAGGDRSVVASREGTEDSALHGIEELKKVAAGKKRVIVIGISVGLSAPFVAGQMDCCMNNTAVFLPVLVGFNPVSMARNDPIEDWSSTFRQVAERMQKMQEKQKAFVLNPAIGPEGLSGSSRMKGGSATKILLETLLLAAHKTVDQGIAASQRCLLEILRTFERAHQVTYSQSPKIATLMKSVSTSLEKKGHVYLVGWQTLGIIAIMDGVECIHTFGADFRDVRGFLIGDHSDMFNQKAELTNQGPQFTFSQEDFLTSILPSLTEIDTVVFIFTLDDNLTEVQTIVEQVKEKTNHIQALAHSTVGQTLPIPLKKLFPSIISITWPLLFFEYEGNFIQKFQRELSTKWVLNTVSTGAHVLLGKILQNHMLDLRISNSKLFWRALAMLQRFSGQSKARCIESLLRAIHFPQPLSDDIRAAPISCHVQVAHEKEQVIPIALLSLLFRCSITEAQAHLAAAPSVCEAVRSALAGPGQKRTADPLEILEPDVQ
N-terminal Xaa-Pro-Lys N-methyltransferase 1 (Homo sapiens), sequence (Q9BV86 whole entry, looked up): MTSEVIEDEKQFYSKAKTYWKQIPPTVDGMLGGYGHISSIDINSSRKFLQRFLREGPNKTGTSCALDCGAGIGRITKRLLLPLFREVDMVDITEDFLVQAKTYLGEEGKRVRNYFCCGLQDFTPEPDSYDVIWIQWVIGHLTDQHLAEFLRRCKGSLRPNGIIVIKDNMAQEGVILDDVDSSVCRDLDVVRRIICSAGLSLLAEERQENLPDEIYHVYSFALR
Tyrosine-protein phosphatase non-receptor type substrate 1 (Homo sapiens) + Leukocyte surface antigen CD47 (Homo sapiens), sequence (P78324 whole entry, looked up): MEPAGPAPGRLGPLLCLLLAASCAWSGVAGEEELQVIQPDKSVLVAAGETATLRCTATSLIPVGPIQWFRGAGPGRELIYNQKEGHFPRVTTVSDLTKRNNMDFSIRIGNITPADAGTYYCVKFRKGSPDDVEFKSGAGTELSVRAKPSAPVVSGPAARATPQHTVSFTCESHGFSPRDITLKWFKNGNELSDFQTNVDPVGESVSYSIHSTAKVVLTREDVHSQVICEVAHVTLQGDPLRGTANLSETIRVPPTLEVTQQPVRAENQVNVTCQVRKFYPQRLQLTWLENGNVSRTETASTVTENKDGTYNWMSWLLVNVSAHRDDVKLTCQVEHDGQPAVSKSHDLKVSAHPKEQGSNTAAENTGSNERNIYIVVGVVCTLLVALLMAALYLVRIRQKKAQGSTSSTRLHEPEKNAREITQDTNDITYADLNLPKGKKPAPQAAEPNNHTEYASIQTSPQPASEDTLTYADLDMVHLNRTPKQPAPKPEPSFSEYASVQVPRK
Tyrosine-protein phosphatase non-receptor type substrate 1 (Homo sapiens) + Leukocyte surface antigen CD47 (Homo sapiens), sequence (Q08722 whole entry, looked up): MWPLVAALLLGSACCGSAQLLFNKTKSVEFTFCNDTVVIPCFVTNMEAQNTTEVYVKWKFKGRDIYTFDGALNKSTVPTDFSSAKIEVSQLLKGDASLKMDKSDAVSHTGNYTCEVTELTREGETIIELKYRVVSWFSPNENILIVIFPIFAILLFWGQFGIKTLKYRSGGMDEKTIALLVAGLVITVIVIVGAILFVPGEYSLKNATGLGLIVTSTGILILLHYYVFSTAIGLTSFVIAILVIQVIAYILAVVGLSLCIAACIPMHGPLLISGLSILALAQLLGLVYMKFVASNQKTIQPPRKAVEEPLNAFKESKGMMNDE
Single-stranded DNA cytosine deaminase (Homo sapiens), sequence (Q9GZX7 whole entry, looked up): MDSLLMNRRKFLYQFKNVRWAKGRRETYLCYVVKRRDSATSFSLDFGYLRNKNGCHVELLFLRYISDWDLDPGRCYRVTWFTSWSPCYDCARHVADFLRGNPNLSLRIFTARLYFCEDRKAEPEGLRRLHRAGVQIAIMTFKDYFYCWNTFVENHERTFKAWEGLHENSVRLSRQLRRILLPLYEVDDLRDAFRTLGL
Phospholipid hydroperoxide glutathione peroxidase GPX4 (Homo sapiens), sequence (P36969 whole entry, looked up): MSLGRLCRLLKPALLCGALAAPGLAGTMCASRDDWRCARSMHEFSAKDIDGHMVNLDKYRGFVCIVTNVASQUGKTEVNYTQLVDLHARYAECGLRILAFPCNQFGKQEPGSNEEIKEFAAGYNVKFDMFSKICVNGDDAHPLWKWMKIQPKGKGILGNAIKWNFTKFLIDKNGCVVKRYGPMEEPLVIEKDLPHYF
Glutathione peroxidase 1 (Homo sapiens), sequence (P07203 whole entry, looked up): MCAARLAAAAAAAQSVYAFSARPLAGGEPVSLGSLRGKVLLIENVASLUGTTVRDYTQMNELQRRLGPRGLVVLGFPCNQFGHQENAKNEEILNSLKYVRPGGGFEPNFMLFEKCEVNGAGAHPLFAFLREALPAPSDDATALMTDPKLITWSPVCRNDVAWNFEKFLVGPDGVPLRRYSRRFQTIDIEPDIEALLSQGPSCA
Calcium and integrin-binding protein 1 (Homo sapiens), sequence (Q99828 whole entry, looked up): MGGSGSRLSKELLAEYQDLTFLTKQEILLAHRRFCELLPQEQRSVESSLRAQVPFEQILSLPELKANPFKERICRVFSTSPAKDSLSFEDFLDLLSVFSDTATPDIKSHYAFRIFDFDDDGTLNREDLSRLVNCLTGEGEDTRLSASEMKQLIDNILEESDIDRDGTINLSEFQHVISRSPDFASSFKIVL

Regarding `N#C/C(=C\c1ccc(O)c(O)c1)C(=O)Nc1ccccc1`, the compound was called inactive in assay [1], in [2], in assay [3], in assay [4], in assay [5] and in assay [7]. Besides, the compound was classed as inactive in assay [11], in assay [13], in assay [14], in assay [16] and in assay [17]. In addition, the Potency result in assay [6], in assay [10], in assay [12], in assay [15], in [18] and in assay [19] was “inactive” in each case. In addition, the Potency result in [20] and in assay [21] was “inactive” in each case. The results for the Potency in [8] and in assay [9] were 39.8 µM (active) and 3.36 µM (active), respectively.
